Laboratory results: publication PMC4336329 (PLoS ONE, 2015)
The campaign covered roughly 310,000 compounds. About 14,000 (4.5%) showed an effect of 50% or more. Effects have a minus sign here. The entries come from a sample that favours strong results as a whole.

These compounds were tested against human ether-à-go-go-related gene (hERG) potassium channel (human, UniProt Q12809) (assay: primary screen, population patch clamp on CHO cells stably expressing hERG; higher = less effect of the substance).
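Further: peak tail current of the secondary pulse compared with the same well before compound.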

Sequence of human ether-à-go-go-related gene (hERG) potassium channel (Q12809 whole entry, looked up): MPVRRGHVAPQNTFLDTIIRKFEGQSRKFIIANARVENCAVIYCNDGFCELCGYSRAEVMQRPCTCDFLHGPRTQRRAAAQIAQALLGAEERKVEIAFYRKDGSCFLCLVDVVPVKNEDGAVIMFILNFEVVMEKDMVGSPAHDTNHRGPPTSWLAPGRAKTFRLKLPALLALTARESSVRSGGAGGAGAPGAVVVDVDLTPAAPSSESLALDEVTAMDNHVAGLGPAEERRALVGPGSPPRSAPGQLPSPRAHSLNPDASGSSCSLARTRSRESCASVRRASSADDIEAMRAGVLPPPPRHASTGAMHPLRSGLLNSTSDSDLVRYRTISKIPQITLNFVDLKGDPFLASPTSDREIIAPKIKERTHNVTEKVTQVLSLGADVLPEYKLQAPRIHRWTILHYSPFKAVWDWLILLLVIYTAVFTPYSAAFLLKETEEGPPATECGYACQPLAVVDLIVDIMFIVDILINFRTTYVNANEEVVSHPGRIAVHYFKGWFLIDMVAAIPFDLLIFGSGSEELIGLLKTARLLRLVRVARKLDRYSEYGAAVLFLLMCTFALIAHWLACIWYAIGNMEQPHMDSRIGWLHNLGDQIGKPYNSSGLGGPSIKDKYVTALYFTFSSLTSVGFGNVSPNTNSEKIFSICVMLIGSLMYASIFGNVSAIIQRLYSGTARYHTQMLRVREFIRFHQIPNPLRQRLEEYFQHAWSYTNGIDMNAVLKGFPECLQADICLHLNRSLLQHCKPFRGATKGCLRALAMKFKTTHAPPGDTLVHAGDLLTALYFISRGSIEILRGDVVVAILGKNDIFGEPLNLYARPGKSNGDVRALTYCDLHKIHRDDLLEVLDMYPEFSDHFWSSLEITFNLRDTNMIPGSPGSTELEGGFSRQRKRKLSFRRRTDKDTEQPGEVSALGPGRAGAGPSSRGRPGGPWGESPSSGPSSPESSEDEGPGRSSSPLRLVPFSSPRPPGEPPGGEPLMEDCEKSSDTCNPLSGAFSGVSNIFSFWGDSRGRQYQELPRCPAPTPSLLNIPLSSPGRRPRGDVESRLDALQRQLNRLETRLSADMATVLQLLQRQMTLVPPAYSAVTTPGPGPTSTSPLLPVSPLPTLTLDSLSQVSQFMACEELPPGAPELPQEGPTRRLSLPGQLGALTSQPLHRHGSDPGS

Compound	hERG current change (%, negative = inhibition) at 10uM
CCOC(=O)C1(Cc2cccc(F)c2)CCN(CC(O)CO)CC1 (stereo not shown)	14.5%
Cc1ccc(CCNC(=O)CNS(=O)(=O)c2ccc3nc(C)sc3c2)cc1	2.53%
CN(C)CCCN(Cc1ccccc1)C(=S)Nc1ccc(OC(F)F)cc1	-70.3%
COc1cccc(NC(=O)CN(C)C(C)C(=O)Nc2ccc(C#N)cc2)c1 (stereo not shown)	-59.3%
CC(C)(C)OC(=O)N1CCC(c2c(C(=O)NC3CC3)cnn2-c2ccccc2)CC1	-22.9%
CCCC(=O)N1CCN(c2nc3ccccc3s2)CC1	-24.7%
COc1cccc(-n2c(-c3ccco3)nc3nc4ccccc4nc32)c1	18.4%
CCOc1cc2[nH]c(=S)n(CCCN(CC)CC)c(=O)c2cc1OCC	-29.6%
COc1ccc(N(CC(=O)NC(C)c2ccccc2)S(=O)(=O)c2ccc(C)cc2)cc1 (stereo not shown)	-22.1%
O=[N+]([O-])c1ccc(N2CCNCC2)cc1NCC1CCCO1 (stereo not shown)	-22.1%
CC(C(=O)Nc1ccc(C#N)cc1)N(C)CC(=O)Nc1cccc(F)c1 (stereo not shown)	-64.7%
OCC1(Cc2ccccc2)CCCN(Cc2cnn(-c3ccccc3)c2)C1 (stereo not shown)	-59.4%
CCc1ccc(-c2cc3c(=O)n(CC(=O)NCCCN4CCN(CC)CC4)nc(C)n3n2)cc1	-30%
CC(C)C(=O)N1CCN(c2ccccc2NC(=O)c2ccc([N+](=O)[O-])o2)CC1	-63%
CCOC(=O)c1c(-c2ccccc2)csc1NC(=O)c1nn(CC)cc1Br	6.4%
COc1ccc(C(=O)c2c(C)oc3ccc(O)c(CN4CCOCC4)c23)cc1	-29.5%

Compound	hERG current change (%, negative = inhibition) at 10uM
NS(=O)(=O)c1ccc(F)c(C(=O)O)c1	8.68%
COCCNC(=O)c1csc(Nc2cccc3ccccc23)n1	-35.9%
COc1ccc(N(Cc2ccccc2)N=O)cc1	-23.3%
O=C(CN1CCN(Cc2ccc(F)cc2)C1=O)NCc1cccs1	-1.62%
COc1ccc(C(=O)NCCc2nnc(SCC(=O)Nc3ccccc3C(C)C)n2C)cc1	-13.3%
S=C1NC(c2ccccc2)=CC(c2ccccc2)N1 (stereo not shown)	6.64%
Cc1cccc(NC(=O)CSc2nc(=O)n(CCN3CCOCC3)c3c2CCCC3)c1C	-23.6%
CC1CN(S(=O)(=O)c2cccc(C(=O)Nc3ccc(S(=O)(=O)NC4=NCCCCC4)cc3)c2)CC(C)O1 (stereo not shown)	-5.97%
O=C(NCC1CC1)c1ccc(Oc2cc(Cl)cc(Cl)c2)o1	-33.7%
CC1CC(OCC(O)CN2CCOCC2)CC(C)(C)C1.Cl (stereo not shown)	1.1%
CCN(CCn1cccn1)C(=O)CCc1nnc(CCc2ccccc2OC)o1	5.73%
NC(=O)[C@@H]1[C@@H]2C(=O)N(c3ccc(F)cc3)C(=O)[C@@H]2[C@H]2C=Cc3ccccc3N21	14.2%
NNC(=O)c1ccc(COCC(F)(F)C(F)F)cc1	14.5%
O=C(O)c1ccc(N2C(=O)CSC2c2cccc([N+](=O)[O-])c2)cc1 (stereo not shown)	15.5%
Cc1ccc(CNc2ccc3nnc(-c4ccccc4)n3n2)cc1	15.7%
